Inconclusive results are not listed. Calls of active or inactive are those of the source. How the source made its calls, unless noted: active means hit-call score of the fitted dose curve at least 0.9, where 1 is the maximum; inactive means score below 0.9.
What was measured:
[1] = molecular target: X-box-binding protein 1 (Homo sapiens) (UniProt P17861); assay: ATG_Xbp1_CIS: Attagene CIS-FACTORIAL HepG2 Assay for human X-box Binding Protein 1 (XBP1) (AID 2282972); details: HepG2 XBP1 cis-element reporter, Attagene multiplex; actives raise or lower the signal
X-box-binding protein 1 (Homo sapiens), sequence (P17861 whole entry, looked up, the tested form may be a part): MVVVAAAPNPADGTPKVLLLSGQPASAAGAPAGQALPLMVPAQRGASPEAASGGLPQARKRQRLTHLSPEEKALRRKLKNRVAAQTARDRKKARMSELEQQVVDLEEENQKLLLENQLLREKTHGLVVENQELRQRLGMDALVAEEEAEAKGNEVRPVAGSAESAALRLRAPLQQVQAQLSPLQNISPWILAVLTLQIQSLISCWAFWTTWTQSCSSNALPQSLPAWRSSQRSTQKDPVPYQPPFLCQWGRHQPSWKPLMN
Summary of the method: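 Read-out: fluorescent reporter mRNA fragments resolved by capillary electrophoresis after RT-PCR. Human HepG2 liver cells carried transfected cis-promoter reporter units and were exposed to chemicals for 24 hours. Gain or loss of signal fitted relative to DMSO baseline.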

[2] = ATG_GAL4_TRANS: Attagene TRANS-FACTORIAL HepG2 Assay for GAL4 (Internal Marker) (AID 2282976; active means hit-call score of the fitted dose curve at least 0.9, where 1 is the maximum); details: HepG2 Attagene TRANS GAL4 internal marker reporter
Summary of the method: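 Background-control readout: GAL4-UAS reporter transcript in transiently transfected HepG2 cells after 24 h compound exposure. Measured by RT-PCR, 6-FAM primer extension, HpaI digest and capillary electrophoresis; gain-of-signal fit versus DMSO.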

[3] = molecular target: Oxysterols receptor LXR-alpha (Homo sapiens) (UniProt Q13133); assay: ATG_LXRa_TRANS: Attagene TRANS-FACTORIAL HepG2 Assay for human Liver X Receptor alpha (LXRa) (AID 2282980; active means hit-call score of the fitted dose curve at least 0.9, where 1 is the maximum); details: HepG2 Attagene TRANS reporter, LXRa transactivation
Oxysterols receptor LXR-alpha (Homo sapiens), sequence (Q13133 whole entry, looked up, the tested form may be a part): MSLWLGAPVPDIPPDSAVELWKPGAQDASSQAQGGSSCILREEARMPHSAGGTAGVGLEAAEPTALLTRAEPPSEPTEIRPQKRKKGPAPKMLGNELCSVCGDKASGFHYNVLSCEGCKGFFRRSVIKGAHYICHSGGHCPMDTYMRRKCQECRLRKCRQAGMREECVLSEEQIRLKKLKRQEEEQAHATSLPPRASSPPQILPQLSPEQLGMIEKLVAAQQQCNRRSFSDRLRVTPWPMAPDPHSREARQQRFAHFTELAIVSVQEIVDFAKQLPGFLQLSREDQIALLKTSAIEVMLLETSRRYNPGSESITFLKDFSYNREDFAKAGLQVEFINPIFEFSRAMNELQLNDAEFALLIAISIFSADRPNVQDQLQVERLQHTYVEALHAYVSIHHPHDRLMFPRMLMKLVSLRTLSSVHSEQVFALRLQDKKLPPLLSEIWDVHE
Summary of the method: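 HepG2 cells transiently transfected with GAL4-UAS reporter units for chimeric NR-Gal4 proteins, exposed to chemicals for 24 h. Reporter mRNA quantified by RT-PCR and capillary electrophoresis; gain of signal fitted relative to DMSO.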

[4] = ATG_M_06_TRANS: Attagene TRANS-FACTORIAL HepG2 Assay for M06 Transcription Factor (Internal Marker) (AID 2282983; active means hit-call score of the fitted dose curve at least 0.9, where 1 is the maximum;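 further: reporter transcript level by RT-PCR then capillary electrophoresis fluorescence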); details: HepG2 Attagene TRANS M06 internal marker reporter
Summary of the method: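 mRNA levels of a reporter transcript, quantified as FAM fluorescence on capillary electrophoresis, served as readout. HepG2 cells expressing exogenous GAL4-chimera reporter constructs were exposed for 24 h. Gain of signal over DMSO was evaluated.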

[5] = ATG_M_32_TRANS: Attagene TRANS-FACTORIAL HepG2 Assay for M32 Transcription Factor (Internal Marker) (AID 2282984; active means hit-call score of the fitted dose curve at least 0.9, where 1 is the maximum); details: HepG2 Attagene TRANS M32 internal marker reporter
Summary of the method: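 Read-out: fluorescent reporter cDNA fragments resolved by capillary electrophoresis after RT-PCR of total RNA. Transfected HepG2 cells were exposed to chemical for 24 h. Activity scored in the positive direction relative to DMSO.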

[6] = molecular target: Nuclear respiratory factor 1 (Homo sapiens) (UniProt Q16656); assay: ATG_NRF1_CIS: Attagene CIS-FACTORIAL HepG2 Assay for human Nuclear Respiratory Factor 1 (NRF1) Orphan Gene (AID 2282987); details: HepG2 NRF1 cis-element reporter, Attagene multiplex; actives raise or lower the signal
Nuclear respiratory factor 1 (Homo sapiens), sequence (Q16656 whole entry, looked up, the tested form may be a part): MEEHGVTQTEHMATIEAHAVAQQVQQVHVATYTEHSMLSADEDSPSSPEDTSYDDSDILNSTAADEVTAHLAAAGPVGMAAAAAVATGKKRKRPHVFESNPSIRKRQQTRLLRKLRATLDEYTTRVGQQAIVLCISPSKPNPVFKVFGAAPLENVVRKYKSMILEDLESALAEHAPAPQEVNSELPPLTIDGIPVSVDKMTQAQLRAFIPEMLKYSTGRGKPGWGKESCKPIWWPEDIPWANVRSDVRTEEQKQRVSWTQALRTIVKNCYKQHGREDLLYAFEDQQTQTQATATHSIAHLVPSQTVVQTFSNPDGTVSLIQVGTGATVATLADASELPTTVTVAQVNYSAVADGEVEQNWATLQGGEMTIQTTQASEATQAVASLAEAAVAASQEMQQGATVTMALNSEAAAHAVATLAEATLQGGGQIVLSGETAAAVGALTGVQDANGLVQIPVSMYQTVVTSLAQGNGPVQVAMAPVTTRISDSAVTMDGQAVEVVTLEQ
Summary of the method: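 Fluorescence intensity of labelled reporter cDNA fragments, resolved by capillary electrophoresis, served as readout for NRF1 cis-element activity. Transiently transfected HepG2 cells were dosed for 24 hours; activity in either direction was fitted against DMSO negative control.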

[7] = ATG_NFI_CIS: Attagene CIS-FACTORIAL HepG2 Assay for human Nuclear Factor I (NFI) (AID 2282989); details: HepG2 cis-regulatory reporter, NFI response element transcription; actives raise or lower the signal
Summary of the method: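 Cells: human liver HepG2, transiently transfected with promoter-regulated reporter transcription units. Exposure 24 h. Detection: fluorescent RT-PCR products separated by capillary electrophoresis, normalised to DMSO negative control.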

[8] = molecular target: Myc proto-oncogene protein (Homo sapiens) (UniProt P01106); assay: ATG_Myc_CIS: Attagene CIS-FACTORIAL HepG2 Assay for human Myelocytomatosis (Myc) Proto-Oncogene Transcription Factor (AID 2282990); details: HepG2, Attagene cis-reporter transcription factor activity; actives raise or lower the signal
Summary of the method: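 Fluorescence intensity of reporter-specific cDNA fragments, separated by capillary electrophoresis, gives the signal. Transfected HepG2 cells carrying cis-promoter reporter constructs are incubated with compound for 24 h; DMSO serves as baseline.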

[9] = molecular target: Nuclear receptor subfamily 4 group A member 2 (Homo sapiens) (UniProt P43354); assay: ATG_NURR1_TRANS: Attagene TRANS-FACTORIAL HepG2 Assay for human Nuclear Receptor Related Protein 1 (NURR1) (AID 2282985; active means hit-call score of the fitted dose curve at least 0.9, where 1 is the maximum); details: HepG2 Attagene TRANS reporter, mRNA readout
Nuclear receptor subfamily 4 group A member 2 (Homo sapiens), sequence (P43354 whole entry, looked up, the tested form may be a part): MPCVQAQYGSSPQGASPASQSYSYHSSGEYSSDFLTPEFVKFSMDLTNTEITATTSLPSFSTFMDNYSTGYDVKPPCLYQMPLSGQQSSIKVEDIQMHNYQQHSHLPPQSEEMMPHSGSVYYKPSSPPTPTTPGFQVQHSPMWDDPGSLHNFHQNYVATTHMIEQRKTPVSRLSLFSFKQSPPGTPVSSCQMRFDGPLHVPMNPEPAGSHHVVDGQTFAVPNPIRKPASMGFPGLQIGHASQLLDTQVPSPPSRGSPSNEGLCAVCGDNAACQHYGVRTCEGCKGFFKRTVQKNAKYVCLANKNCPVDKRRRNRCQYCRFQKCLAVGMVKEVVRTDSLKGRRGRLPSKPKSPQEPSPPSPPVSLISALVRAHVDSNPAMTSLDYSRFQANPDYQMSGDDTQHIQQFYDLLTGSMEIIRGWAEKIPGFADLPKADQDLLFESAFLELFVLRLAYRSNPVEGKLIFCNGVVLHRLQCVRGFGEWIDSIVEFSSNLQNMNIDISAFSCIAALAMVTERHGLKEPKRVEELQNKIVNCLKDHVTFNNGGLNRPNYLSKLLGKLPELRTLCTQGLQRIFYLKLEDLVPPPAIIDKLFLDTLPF
Summary of the method: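 Read-out: reporter mRNA induction by RT-PCR plus capillary electrophoresis with fluorescence detection, after 24 h dosing of transfected HepG2 cells. Exogenous NR-Gal4 chimera activity drives GAL4-UAS reporter; activity fitted upward versus DMSO.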

[10] = ATG_NRF2_ARE_CIS: Attagene CIS-FACTORIAL HepG2 Assay for human Nuclear Factor Erythroid 2 Related Factor 2 (NFR2) response to Antioxidant Response Elements (ARE) (AID 2282992); details: HepG2 Attagene ARE/NRF2 reporter, transcription factor activity; actives raise or lower the signal;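 on AC50: reporter mRNA level measured by RT-PCR and capillary electrophoresis fluorescence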
Summary of the method: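 Readout: reporter mRNA quantified by RT-PCR plus FAM-labelled primer extension, HpaI digestion and capillary electrophoresis, 24 h after dosing transfected HepG2 cells. Gain or loss of signal is fitted bidirectionally against DMSO baseline.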

[11] = molecular target: Estrogen-related receptor gamma (Homo sapiens) (UniProt P62508); assay: ATG_ERRg_TRANS: Attagene TRANS-FACTORIAL HepG2 Assay for human Estrogen-Related Receptor gamma (ERRg) (AID 2282977; active means hit-call score of the fitted dose curve at least 0.9, where 1 is the maximum;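 further: hits increase reporter signal over DMSO so potencies reflect activators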); details: HepG2 Attagene TRANS reporter, ERRg transactivation
Summary of the method: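 Exogenous NR-Gal4 chimera activity was assessed in HepG2 cells bearing transfected GAL4-UAS reporters. After 24 h dosing, total RNA underwent RT-PCR, fluorescent primer extension and HpaI digestion before capillary electrophoresis, with gain of signal scored against DMSO.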

[12] = molecular target: Glucocorticoid receptor (Homo sapiens) (UniProt P04150); assay: ATG_GR_TRANS: Attagene TRANS-FACTORIAL HepG2 Assay for human Glucocorticoid Receptor (GR) (AID 2282978; active means hit-call score of the fitted dose curve at least 0.9, where 1 is the maximum;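 further: activators score as hits since higher reporter transcript over DMSO is fitted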); details: HepG2 Attagene TRANS GR reporter, mRNA transcription
Glucocorticoid receptor (Homo sapiens), sequence (P04150 whole entry, looked up, the tested form may be a part): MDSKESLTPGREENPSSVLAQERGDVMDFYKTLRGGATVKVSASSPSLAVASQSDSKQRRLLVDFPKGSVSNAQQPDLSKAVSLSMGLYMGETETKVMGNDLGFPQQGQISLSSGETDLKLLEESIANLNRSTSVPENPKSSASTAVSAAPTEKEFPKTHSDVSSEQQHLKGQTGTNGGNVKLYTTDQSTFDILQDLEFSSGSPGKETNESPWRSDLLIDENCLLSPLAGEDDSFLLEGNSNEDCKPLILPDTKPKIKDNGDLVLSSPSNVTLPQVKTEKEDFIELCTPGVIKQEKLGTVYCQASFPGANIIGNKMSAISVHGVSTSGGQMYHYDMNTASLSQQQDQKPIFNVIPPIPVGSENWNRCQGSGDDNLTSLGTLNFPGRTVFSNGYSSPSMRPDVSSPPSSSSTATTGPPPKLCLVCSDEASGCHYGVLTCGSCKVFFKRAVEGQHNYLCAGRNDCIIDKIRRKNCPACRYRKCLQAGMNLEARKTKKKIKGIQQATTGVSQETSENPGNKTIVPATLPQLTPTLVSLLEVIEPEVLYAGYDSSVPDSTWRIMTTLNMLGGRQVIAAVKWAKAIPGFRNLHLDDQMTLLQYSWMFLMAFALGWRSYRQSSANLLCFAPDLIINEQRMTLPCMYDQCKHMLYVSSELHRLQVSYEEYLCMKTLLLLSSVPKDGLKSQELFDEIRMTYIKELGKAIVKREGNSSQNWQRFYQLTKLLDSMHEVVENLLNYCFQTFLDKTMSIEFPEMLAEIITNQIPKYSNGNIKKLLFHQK
Summary of the method: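 In this trans-factorial format, exogenous NR-GAL4 chimeric proteins in transfected HepG2 cells regulate GAL4-UAS reporter transcription. After 24 h treatment, reporter mRNA induction relative to DMSO is read by RT-PCR and capillary electrophoresis.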

[13] = molecular target: Bile acid receptor (Homo sapiens) (UniProt Q96RI1); assay: ATG_FXR_TRANS: Attagene TRANS-FACTORIAL HepG2 Assay for Farnesoid X Receptor (FXR) (AID 2282979; active means hit-call score of the fitted dose curve at least 0.9, where 1 is the maximum;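 further: hits raise reporter mRNA above DMSO so AC50 marks FXR activation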); details: HepG2 Attagene TRANS FXR-GAL4 reporter transcription
Bile acid receptor (Homo sapiens), sequence (Q96RI1 whole entry, looked up, the tested form may be a part): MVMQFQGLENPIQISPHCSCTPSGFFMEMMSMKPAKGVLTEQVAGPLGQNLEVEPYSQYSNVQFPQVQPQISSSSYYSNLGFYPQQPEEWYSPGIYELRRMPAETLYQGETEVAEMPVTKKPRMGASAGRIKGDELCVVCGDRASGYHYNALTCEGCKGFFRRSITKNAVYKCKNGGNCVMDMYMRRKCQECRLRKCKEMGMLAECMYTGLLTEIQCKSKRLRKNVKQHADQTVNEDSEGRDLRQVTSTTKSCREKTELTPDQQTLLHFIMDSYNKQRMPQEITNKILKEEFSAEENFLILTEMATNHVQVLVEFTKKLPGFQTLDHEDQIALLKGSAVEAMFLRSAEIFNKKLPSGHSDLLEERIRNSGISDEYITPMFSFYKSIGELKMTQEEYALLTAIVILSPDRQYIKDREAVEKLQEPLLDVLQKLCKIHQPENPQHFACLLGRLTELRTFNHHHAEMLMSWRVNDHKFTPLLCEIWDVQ
Summary of the method: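 HepG2 cells were transiently transfected with GAL4-UAS reporters driven by chimeric NR-Gal4 proteins and dosed for 24 h. Reporter mRNA was quantified by RT-PCR, fluorescent labelling, HpaI digestion and capillary electrophoresis, with gain of signal scored versus DMSO.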

[14] = molecular target: Oxysterols receptor LXR-beta (Homo sapiens) (UniProt P55055); assay: ATG_LXRb_TRANS: Attagene TRANS-FACTORIAL HepG2 Assay for human Liver X Receptor beta (LXRb) (AID 2282981; active means hit-call score of the fitted dose curve at least 0.9, where 1 is the maximum); details: HepG2 Attagene TRANS GAL4-LXRb reporter, mRNA
Oxysterols receptor LXR-beta (Homo sapiens), sequence (P55055 whole entry, looked up, the tested form may be a part): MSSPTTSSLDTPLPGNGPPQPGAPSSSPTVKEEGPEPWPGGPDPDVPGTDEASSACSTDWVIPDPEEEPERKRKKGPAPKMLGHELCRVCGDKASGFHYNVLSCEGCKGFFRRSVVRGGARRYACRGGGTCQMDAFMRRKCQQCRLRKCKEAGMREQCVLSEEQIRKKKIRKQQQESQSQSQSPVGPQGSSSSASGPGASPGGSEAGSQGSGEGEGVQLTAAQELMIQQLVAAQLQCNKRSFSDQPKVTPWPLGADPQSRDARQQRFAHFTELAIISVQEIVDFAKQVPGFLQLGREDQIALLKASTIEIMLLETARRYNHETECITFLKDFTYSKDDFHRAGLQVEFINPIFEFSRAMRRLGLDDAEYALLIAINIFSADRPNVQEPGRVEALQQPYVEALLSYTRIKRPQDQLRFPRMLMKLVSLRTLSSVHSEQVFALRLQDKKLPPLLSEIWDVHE
Summary of the method: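 Readout: fluorescent reporter mRNA fragments resolved by capillary electrophoresis after RT-PCR. System: transiently transfected human HepG2, exogenous LXRb-Gal4 chimera driving GAL4-UAS reporter, 24 h dosing. Activity fitted upward against DMSO baseline.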

[15] = molecular target: Hepatocyte nuclear factor 4-alpha (Homo sapiens) (UniProt P41235); assay: ATG_HNF4a_TRANS: Attagene TRANS-FACTORIAL HepG2 Assay for human Hepatocyte Nuclear Factor 4 alpha (HNF4a) (AID 2282982; active means hit-call score of the fitted dose curve at least 0.9, where 1 is the maximum); details: HepG2 HNF4a transactivation reporter, mRNA readout
Hepatocyte nuclear factor 4-alpha (Homo sapiens), sequence (P41235 whole entry, looked up): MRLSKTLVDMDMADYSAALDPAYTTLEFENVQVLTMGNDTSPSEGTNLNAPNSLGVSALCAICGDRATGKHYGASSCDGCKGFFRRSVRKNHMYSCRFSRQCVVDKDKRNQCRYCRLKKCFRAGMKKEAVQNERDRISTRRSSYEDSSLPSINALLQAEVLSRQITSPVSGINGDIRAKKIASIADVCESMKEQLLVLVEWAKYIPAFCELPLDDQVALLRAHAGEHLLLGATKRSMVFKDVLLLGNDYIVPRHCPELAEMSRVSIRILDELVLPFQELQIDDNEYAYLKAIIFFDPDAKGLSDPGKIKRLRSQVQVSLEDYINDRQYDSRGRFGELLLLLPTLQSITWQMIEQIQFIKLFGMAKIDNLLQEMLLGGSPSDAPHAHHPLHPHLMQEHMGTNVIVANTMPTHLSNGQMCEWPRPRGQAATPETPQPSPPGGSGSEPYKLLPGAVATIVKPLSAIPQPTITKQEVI
Summary of the method: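 Transient MRTU transfection of HepG2, 24 h dosing. Readout: reporter mRNA via RT-PCR + capillary electrophoresis, fluorescence; activity fit upward relative to DMSO control.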

[16] = molecular target: Transcriptional activator Myb (Homo sapiens) (UniProt P10242); assay: ATG_Myb_CIS: Attagene CIS-FACTORIAL HepG2 Assay for human Myeloblastosis (Myb) Proto-Oncogene Transcription Factor (AID 2282986); details: HepG2 Attagene CIS-FACTORIAL Myb reporter transcription; actives raise or lower the signal
Transcriptional activator Myb (Homo sapiens), sequence (P10242 whole entry, looked up): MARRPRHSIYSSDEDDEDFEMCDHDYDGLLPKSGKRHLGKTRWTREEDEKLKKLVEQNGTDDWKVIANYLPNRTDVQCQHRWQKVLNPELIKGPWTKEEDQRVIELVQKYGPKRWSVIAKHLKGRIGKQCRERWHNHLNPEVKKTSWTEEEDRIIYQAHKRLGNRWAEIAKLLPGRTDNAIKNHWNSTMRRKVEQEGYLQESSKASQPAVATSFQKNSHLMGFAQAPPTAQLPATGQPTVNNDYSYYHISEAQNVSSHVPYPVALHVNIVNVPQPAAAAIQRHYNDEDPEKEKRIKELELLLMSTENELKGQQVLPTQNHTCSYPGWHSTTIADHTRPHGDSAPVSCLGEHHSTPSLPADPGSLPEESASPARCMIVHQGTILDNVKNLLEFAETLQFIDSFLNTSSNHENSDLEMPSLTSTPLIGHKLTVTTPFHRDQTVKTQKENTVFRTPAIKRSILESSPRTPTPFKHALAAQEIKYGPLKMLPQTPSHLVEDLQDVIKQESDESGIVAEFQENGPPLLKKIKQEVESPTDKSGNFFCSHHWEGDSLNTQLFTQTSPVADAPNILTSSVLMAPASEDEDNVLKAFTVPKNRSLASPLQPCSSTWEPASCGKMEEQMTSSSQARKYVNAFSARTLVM
Summary of the method: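 Steps: transfect HepG2 with cis-regulated reporter units; dose with chemical for 24 h; isolate RNA, reverse-transcribe, PCR-amplify and FAM-label reporter sequences; digest with HpaI; resolve by capillary electrophoresis. Activity fitted in both directions relative to DMSO.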

[17] = ATG_NF_kB_CIS: Attagene CIS-FACTORIAL HepG2 Assay for human Nuclear Factor Kappa B (NF-kB) (AID 2282991); details: HepG2 Attagene cis-factorial NF-kB reporter mRNA; actives raise or lower the signal
Summary of the method: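 Endogenous transcription factor activity in HepG2 was captured via cis-regulated reporter constructs; after 24 h dosing, reporter mRNA was reverse-transcribed, amplified, fluorescently labelled and sized by capillary electrophoresis, with activity fitted bidirectionally relative to DMSO.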

Measured: AC50

CC(C)O.CC(C)O.OCCN(CCO)CCO.OCCN(CCO)CCO.[Ti]
inactive: [1] | [2] | [3] | [4] | [5] | [6] | [7] | [8]

O=NN1CCOCC1
inactive: [1] | [2] | [4] | [9] | [6] | [7] | [8] | [10]

O=[N+]([O-])c1ccc(Nc2ccccc2)cc1
not listed: [2] | [3] | [5] | [10]
inactive: all other assays above

C=CCOC(N)=O
not listed: [3] | [7] | [11]
inactive: all other assays above

CC[N+](CC)(CC)CC
inactive: [1] | [2] | [12] | [3] | [4] | [6] | [7] | [8]

CCCCN(CCCC)C(=S)S
active: [1] 70.5 µM | [16] 100 µM | [6] 152 µM | [10] 23.5 µM
inactive: [11] | [14] | [4] | [7] | [8]

C[As+](C)(C)CC(=O)[O-]
inactive: [1] | [2] | [12] | [16] | [6] | [7] | [8] | [17] | [10]

C=CC(Cl)CCl (centres undefined)
active: [10] 20.2 µM
inactive: [1] | [12] | [13] | [9] | [6] | [7] | [8]

CCCCCCCCCCCCc1cccc(S(=O)(=O)O)c1
active: [10] 44.3 µM
inactive: [1] | [4] | [9] | [16] | [6] | [7] | [8] | [17]

ClCCN1CCOCC1
not listed: [2] | [5] | [9] | [11] | [12] | [13] | [14]
inactive: all other assays above

CN(C)[C@@H]1C(=O)C(C(N)=O)=C(O)[C@@]2(O)C(=O)C3=C(O)c4c(O)ccc(Cl)c4[C@@](C)(O)[C@H]3C[C@@H]12
active: [10] 20.3 µM
inactive: [1] | [13] | [4] | [5] | [9] | [16] | [6] | [8] | [17]

C#C[C@]1(O)CC[C@H]2[C@@H]3CCC4=CC(=O)CC[C@]4(C)[C@H]3CC[C@@]21C
inactive: [1] | [3] | [4] | [16] | [6] | [8] | [17] | [10]

Reference: PubChem BioAssay (EPA / NIEHS)
